Source: PubChem BioAssay
mHTT-CaM PPI inh: disrupts binding of mutant huntingtin to calmodulin. 190,000 tested, 3.6% active. P42858. AlphaScreen His-mHTT/GST-CaM binding, luminescence. AID 1671202. inhibition, % at 15 µM;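 also: 0% = both proteins with DMSO and 100% = one protein alone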
Pf apPOL block: Pf-apPOL DNA polymerase inhibition; Recombinant Pf-apPOL, molecular beacon fluorescence, 1.5 h; inhibition, % at 10 µM; 210,000 tested, 0.25% active
Numbers without * were called inactive; . = not tested or not shown; + = active, no number. Rows were chosen to be rich in hits. Some 3.5% of all compounds tested hit in one or more screens of this group. Rule as the data show it: active = inhibition above about 50%; inactive = the rest.

SMILES | mHTT-CaM PPI inh | Pf apPOL block
Cc1c(Cl)cccc1NC(=O)C1CCN(C(=O)c2cccs2)CC1 | 1 | -2
CCC(=O)N1CCc2cn(CC(C)C)c3cccc(c23)C1 | 54* | -5
Cc1ccccc1CNC(=O)C1(C)CCCN(C(=O)Nc2ccccc2C)C1 (stereo unspecified) | 1 | 5
NC1=NC(=O)/C(=C/c2ccc(-c3ccccc3[N+](=O)[O-])o2)S1 | 59* | -12
CCC(=O)NCc1nc2c(n1CC)CN(C(=O)Cc1cccc(F)c1)CC2 | 6 | -4
O=c1c2c(nc(SCc3cccc(F)c3)n1-c1ccc(F)cc1)CCS2 | -4 | 2
COc1ccc(-c2nnc(Nc3ccc(CC(N)=O)cc3)c3ccccc23)cc1 | 26 | -18
COc1ccc2oc(-c3noc(-c4ccoc4)n3)c(C)c2c1 | 1 | 6
O=C(Nc1cccc(NC(=O)c2ccc(Br)o2)c1)c1ccco1 | -4 | -93
O=C(c1ccnc(-c2cccs2)c1)N1CCCCCC1 | -4 | -8
Cc1ccc(C(=O)N2CCC(n3c(-c4ccoc4)nc4cccnc43)C2)cc1C (stereo unspecified) | 33 | -1
Cc1nnc2c(NS(=O)(=O)c3ccccc3C(F)(F)F)cccn12 | -5 | 1
COc1ccc(S(=O)(=O)NCc2ccc3c(c2)OCO3)cc1OC | 4 | -3
N#Cc1cccc(C(=O)N2CCC(CCOc3ccc(F)cc3)CC2)c1 | 2 | 2
O=C1C2C(C(=O)N1c1ccc(Cl)cc1Cl)C1C=CC2C12CC2 (stereo unspecified) | -3 | 3
CN(C)C(=O)NC(Nc1cccc([N+](=O)[O-])c1)C(Cl)(Cl)Cl (stereo unspecified) | 0 | -2
C=C(C)CC1CC=C(Br)C(CC(=C)C)N1 (stereo unspecified) | -5 | -28
O=C(Nc1cc(Cl)cc(Cl)c1)c1ccc(F)c(S(=O)(=O)NCc2ccccc2)c1 | 0 | 28
c1ccc(-c2n[nH]c(C3CCCN3Cc3ccccn3)n2)cc1 (stereo unspecified) | 100* | -30
CNC(=O)c1cc(Nc2nnc(-c3ccc(OC)cc3)c3ccccc23)ccc1OC | 50 | -30
COc1cc(C2NC(=O)NC(C)=C2C(=O)Nc2ccc(F)c(F)c2)ccc1O (stereo unspecified) | 0 | -2
Cc1cc(C)c(C)c(S(=O)(=O)N2CCC(c3c[nH]c4c(C)cccc34)CC2)c1C | 50* | -5
CNC(=O)c1ccc(Nc2nnc(-c3ccc(O)cc3)c3ccccc23)cc1 | 16 | 3
O=C(CCc1c[nH]c2ccccc12)N1CCCN(C2CCN(CC3CC3)C2=O)CC1 (stereo unspecified) | 20 | -3
O=C(C1CCCC1)N1CCc2ccc(NS(=O)(=O)c3ccc(F)cc3F)cc21 | 0 | -5
SMILES | mHTT-CaM PPI inh | Pf apPOL block
CN(C)c1ccc(/C=C2/SC(=Nc3ccccc3Cl)NC2=O)cc1 | 54* | -69
CC(C)n1c(CC2CCN(C(=O)c3cc(-c4cccs4)[nH]n3)C2)nc2cccnc21 (stereo unspecified) | 19 | -3
COc1ccc(-c2csc3c(=O)n(C)cnc23)cc1 | -13 | 12
COc1cccc2c1NC(c1ccc(Cl)cc1)C1CC=CC21 (stereo unspecified) | 59* | 2
CCN1CCN(c2ncc3c(n2)CCN(Cc2ccc(Br)cc2)C3)CC1 | 76* | 2
c1ccc(C(c2c[nH]c3ccccc23)c2c[nH]c3ccccc23)nc1 | 74* | -10
CSC1=NSC2=NC(=O)/C(=C\c3ccc(F)cc3)C(=N)N12 | -1 | -4
COc1ccc(-c2nsc(SCC(=O)N3CCCCCC3)n2)cc1 | -13 | -3
COc1cc(C(=O)Nc2sc3c(c2C(=O)O)CCC(C)C3)cc(OC)c1OC (stereo unspecified) | 3 | -3
COc1cccc(CCC(=O)N2CCN(c3nc(CN4CCC(C)CC4)cs3)CC2)c1 | 12 | -6
Cc1cccc(C2=N/C(=C\c3coc4ccc(Cl)cc4c3=O)C(=O)O2)c1 | -1 | 9
COc1ccc(NC(=O)CC2(C)NN=C(c3ccccc3)S2)c(OC)c1 (stereo unspecified) | 73* | -25
COc1ccc(CCNC(=O)COc2cc(C)c(Br)c(C)c2)cc1OC | 18 | -3
CCN(CC)C(=O)CC(c1cc(OC)c(OC)c(OC)c1)c1c(OC)cc(OC)c2ccc(=O)oc12 (stereo unspecified) | 26 | -3
CC(=O)c1ccc(S(=O)(=O)NCCC2CCN(C(=O)c3ccc(C)cc3)CC2)cc1 | 57* | 3
COc1ccc(OC)c(Nc2ncc3c(n2)CCN(Cc2cccc(F)c2F)C3)c1 | 17 | -2
CCc1onc(C)c1C1CCCN1C(=O)c1ccc(C)cc1 (stereo unspecified) | -4 | 4
O=C(Cc1csc(Nc2ncccn2)n1)NCc1cccs1 | -7 | -2
O=C(O)C1CSC(c2cc(Cl)cc(Cl)c2O)N1 (stereo unspecified) | 91* | 0
CC(=O)N1CCC2(CC1)N=C(c1ccccc1)CC(c1cc(Cl)ccc1O)N2 (stereo unspecified) | 65* | 1
CCCCOc1ccccc1NC(=O)CC1NCCNC1=O (stereo unspecified) | -6 | 1
COc1ccc(NC(=O)N2CCc3cn(CC(C)C)c4cccc(c34)C2)cc1 | 9 | 1
COc1ccc(C2C=C(c3cccc(Br)c3)Nc3ncnn32)cc1 (stereo unspecified) | 59* | -10
COCc1c(C(=O)O)nnn1-c1ccc(F)c(C)c1 | -11 | 0
Cn1nc(C(=O)NCc2ccccc2)c2c1CCN(C(=O)COc1ccc(Cl)cc1)C2 | 87* | -7
SMILES | mHTT-CaM PPI inh | Pf apPOL block
O=C(COc1ccc(Cl)cc1)N1CCN(c2nc(CN3CCCCC3)cs2)CC1 | 50* | -3
CCN(c1ccc(OC)cc1)S(=O)(=O)c1ccc2[nH]c3c(c2c1)CCCCC3 | 70* | -3
CC1=NN(C(=O)c2ccccc2Br)C(O)(c2ccccc2)C1 (stereo unspecified) | 1 | -3
Cc1c(CCOC(=O)CC23CC4CC(CC(C4)C2)C3)sc[n+]1CC(=O)c1ccccc1 | 94* | -4
O=c1c2ccccc2c(-c2ccccc2)nn1-c1cc(N2CCN(CCO)CC2)ccc1[N+](=O)[O-] | 46 | -4
O=C(Nc1cc(-c2ccccn2)no1)c1ccccn1 | 100* | -10
CC1C(=O)N(Cc2cn(Cc3ccco3)nn2)CCS(=O)(=O)N1Cc1ccc(-c2ccc(F)nc2)cc1 (stereo unspecified) | 25 | 1
CC(C)COc1ccc(/C=C2\NC(=O)N(Cc3ccccc3F)C2=O)cc1 | -2 | -1
O=C(Nc1ccc(N2CCOCC2)c(Br)c1)C1CC1 | 3 | -7
CC(=O)N1CCc2cc(Br)cc(S(=O)(=O)NCCc3cccc(C)c3)c21 | 55* | -7
COc1ccc(CC(=O)NC2C3CC4CC(C3)CC2C4)cc1OC (stereo unspecified) | 5 | -3
Cc1cc(C)nc(NC(=O)COc2ccccc2)n1 | 0 | -11
O=C(c1ccccc1Br)N1CCN(Cc2nc(-c3ccccc3)cs2)CC1 | 7 | -29
O=C1CC(c2ccccc2)CC2=C1C(c1ccc(F)cc1)Nc1ccccc1N2 (stereo unspecified) | 11 | -13
Cn1ccc2ccn(CC(=O)Nc3ccccc3)c(=O)c21 | 1 | 3
COc1ccc(CN2CCc3nc(N4CCC(C)CC4)ncc3C2)c(OC)c1 | 74* | 3
O=C(CCc1nc2ccccc2n(Cc2ccc(F)cc2)c1=O)NCc1cccs1 | 18 | 36
CC(=O)CC1c2cc(F)ccc2C=C(c2ccsc2)N1c1ccc(C#Cc2cncn2C)cc1 (stereo unspecified) | 75* | 0
O=C(COc1ccccc1[N+](=O)[O-])Nc1ccc(N2CCCC2)cc1 | 34 | 54*
